# Assay outcomes: PubChem, The Scripps Research Institute Molecular Screening Center
# M1 PAM parental: counter-screen for M1 PAMs: effect in parental CHO-K1 cells | AID 602247 | activation, % at 3 µM | ATP EC20, Fluo-8 calcium fluorescence; 0% at ATP EC20, 100% at ATP max | hit rate 0.02% among 360,000;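 active = activation above the run cutoff, the mean activation of all test compounds plus 3 SD, cut at about 40% in these data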;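 note: peak over basal fluorescence ratio in a 140 s read after ATP addition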
# CHO-K1 Ca antag: M1 antagonist counterscreen hit in parental CHO-K1 cells. ATP-induced calcium, Fluo-8 fluorescence. AID 602250. inhibition, % at 3 µM. hit rate 0.6% among 360,000;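 active = inhibition above a per-plate cutoff, the plate's mean sample inhibition plus 3 SD, cut at about 24% in these data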;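 note: 0% = DMSO plus EC80 ATP and 100% = DMSO alone without ATP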
# M1 antag: antagonists of human M1 muscarinic receptor. P11229. CHO-K1 hM1, Fluo-8 calcium fluorescence, ACh EC80 antagonist. inhibition, % at 3 µM. hit rate 1.3% among 360,000;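 active = percent inhibition above its own plate's cutoff, namely the mean of that plate's compound wells plus 3 SD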;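 note: peak over basal fluorescence ratio during 140 s after agonist addition; 0% = ACh EC80 plus DMSO and 100% = DMSO alone without agonist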
# Target sequence (P11229 whole entry, looked up): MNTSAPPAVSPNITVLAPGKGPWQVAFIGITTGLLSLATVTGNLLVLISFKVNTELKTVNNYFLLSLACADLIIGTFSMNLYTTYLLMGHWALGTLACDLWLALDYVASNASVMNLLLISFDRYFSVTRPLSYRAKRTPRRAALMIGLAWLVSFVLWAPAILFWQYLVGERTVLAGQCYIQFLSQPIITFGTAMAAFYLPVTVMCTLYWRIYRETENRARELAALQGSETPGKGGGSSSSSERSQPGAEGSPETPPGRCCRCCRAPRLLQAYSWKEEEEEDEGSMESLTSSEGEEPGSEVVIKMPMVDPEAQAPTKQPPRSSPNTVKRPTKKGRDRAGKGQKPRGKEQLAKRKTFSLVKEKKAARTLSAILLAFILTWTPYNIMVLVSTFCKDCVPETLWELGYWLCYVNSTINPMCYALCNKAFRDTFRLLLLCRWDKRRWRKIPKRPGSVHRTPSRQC
# CHO-K1 Ca ag: nonselective activator or artifact in parental CHO-K1 cells. hit rate 0.48% among 360,000. activation, % at 3 µM. Fluo-8 calcium fluorescence; scaled to maximal ATP response, vehicle zero; in the data active = activation above about 15%;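 note: untransfected CHO-K1 host cells lacking M1 receptor as counterscreen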
# CHRM1 agonist: agonists of human M1 muscarinic receptor. AID 588814. hit rate 0.33% among 360,000. activation, % at 3 µM. CHO-K1 hM1, Fluo-8 calcium fluorescence, agonist mode; 0% DMSO, 100% acetylcholine EC100. P11229;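 active = activation above the run's mean compound activation plus 3 SD, cut at about 16% in these data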;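 note: peak over basal fluorescence ratio within a 140 s kinetic read after compound addition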
# CHRM1 PAM: human CHRM1 positive allosteric modulation | P11229 | CHO-K1 hM1, Fluo-8 calcium fluorescence, ACh EC20; 0% = ACh EC20, 100% = maximal ACh | activation, % at 3 µM | hit rate 0.088% among 360,000 | AID 588819; in the data active = activation above about 19%, passing the limit was not always enough
# * marks the source's active call; other numbers are inactive results; nt = no result given. Most compounds without a hit are left out; they make up all but 2.3% or so of the library.
SMILES,M1 PAM parental,CHO-K1 Ca antag,M1 antag,CHO-K1 Ca ag,CHRM1 agonist,CHRM1 PAM
CC(=O)N1CCC(C(=O)Nc2cc(S(=O)(=O)N3CCCCC3)ccc2C)CC1,-9.6,3.1,15.8,0.1,-4.0,-7.6
O=C(N/N=C/c1ccc(O)cc1O)c1ccc(CN2C(=O)c3cccc4cccc2c34)cc1,4.5,10.4,2.2,0.1,16.4*,-4.1
COc1ccc(CC(N)c2csc(Nc3ccc(C(=O)c4ccccc4)cc3)n2)cc1 (stereo not drawn),23.9,-1.9,-9.3,1.7,5.5,16.8
COc1ccc(CN(C)CC(O)COC(c2ccccc2)c2ccccc2)c(OC)c1OC (stereo not drawn),0.0,-3.4,20.3,27.8*,-9.9,-22.6
CC(NC(=S)Nc1cccc(C(F)(F)F)c1)C(C)(C)C (stereo not drawn),-2.1,13.7,45.5*,13.3,-2.0,-16.8
O=C(Nc1ccc(Cl)cc1)c1ccc(OCC2CCCO2)cc1 (stereo not drawn),1.5,8.9,10.5,25.9*,-3.2,-1.0
Cn1cc(CNCc2ccc(OC(F)(F)F)cc2)c(-c2ccc3c(c2)OCCO3)n1,4.2,22.4,33.1*,12.5,5.2,-10.1
CCOc1ccc(NC(=O)OCCN2CCN(CCc3ccccc3)C(C)C2)cc1 (stereo not drawn),16.0,-12.4,-1.8,1.1,-5.2,-6.1
COC(=O)c1cc2occc2n1Cc1nc(-c2ccccc2F)oc1C,9.1,-9.0,53.2*,0.1,-6.4,-23.6
CCOC(=O)N1CCN(C(=O)c2[nH]c(C(F)(F)F)nc2-c2ccccc2)CC1,8.5,-15.5,-23.7,-0.2,8.8,8.2
CS(=O)(=O)Nc1ccc(C(=O)NCc2ccccn2)cc1,14.4,-8.1,-7.9,0.3,-2.9,2.8
CC(=O)N1C[C@H]2CON(C)[C@H]2C[C@H]1c1cccc(-c2ccc(C#N)cc2)c1,12.3,-3.4,-16.8,0.4,3.6,16.2
COc1ccc(-c2cc3nc(C)cc(N4CCN(C(=O)c5cccnc5)CC4)n3n2)cc1,32.5,-24.7,-5.0,1.2,-2.3,1.4
O=C(c1[nH]c(C(F)(F)F)nc1-c1ccccc1)N1CCCCC1,-6.6,25.6*,2.3,-0.2,-1.3,-0.5
NC(Cc1ccccc1)c1csc(Nc2nccc(C(F)(F)F)n2)n1 (stereo not drawn),5.3,4.8,16.5,1.6,5.6,-4.3
CC(=NO)C1(C)CC=CCC1CO (stereo not drawn),-0.7,8.9,-9.6,0.6,-2.4,5.5
Cc1ccccc1-n1nnnc1SC(C)C(=O)Nc1ccc(N2CCN(C)CC2)cc1 (stereo not drawn),5.4,-8.5,50.5*,0.1,-4.8,-21.3
O=C(NCCc1ccccc1)C(=O)c1cn(CC(=O)N2CCCC2)c2ccccc12,-9.8,23.8*,-7.9,0.9,-4.3,7.0
COc1ccc(CNC(=O)c2cccc3c(-c4cccc(C(N)=O)c4)coc23)cc1OC,-14.0,25.9*,38.8*,10.9,5.5,-19.3
CCN(CC)CCNC(=O)c1ccc(NC(=O)c2cccc(S(=O)(=O)N(C)C3CCCCC3)c2)cc1,10.5,-15.2,99.8*,0.3,-8.5,-29.7
O=C(NCc1nc2ccccc2[nH]1)c1ccc(Cl)c(S(=O)(=O)N2CCCC2)c1,-6.3,-3.5,0.1,0.6,-4.0,1.5
CCc1nc2ccc(C(=O)NCCCN(C)C)cn2c1N(C)CCCc1ccccc1,20.9,-1.3,10.1,2.9,-7.5,-12.4
O=C(COc1ccc(C(=O)c2ccccc2)cc1)Nc1cccnc1,-4.2,18.5,24.8,19.5*,-1.5,-14.3
O=C(Nc1ccc(F)c(Cl)c1)c1ccccc1NC(=O)C1CCCCC1C(=O)O (stereo not drawn),-6.9,25.6*,19.3,0.3,-1.6,-10.0
NC(=O)CC(NC(=O)c1cccc(Br)c1)c1ccc(NC2CCN(Cc3ccccc3)CC2)c([N+](=O)[O-])c1 (stereo not drawn),11.1,-13.9,46.1*,0.9,-10.7,-25.8
SMILES,M1 PAM parental,CHO-K1 Ca antag,M1 antag,CHO-K1 Ca ag,CHRM1 agonist,CHRM1 PAM
ClN=C1C=CC=CC1=NCl,-9.4,34.5*,-1.1,-0.4,-2.7,14.5
NC(=O)CC(NC(=O)Cc1ccc(Cl)cc1)c1ccc(NC2CCN(Cc3ccccc3)CC2)c([N+](=O)[O-])c1 (stereo not drawn),-1.6,1.7,26.7,0.4,-11.0,-26.8
CCOCCCNc1nc2c(c(=O)[nH]c(=O)n2C)n1CCCc1ccccc1,-8.0,25.6*,9.7,-0.4,-3.7,-0.8
O=C(CSc1nnc(SCc2ccccc2)s1)N/N=C/C=C\c1ccco1,16.5,9.0,-4.8,15.8*,-6.4,11.2
CC(NC(=O)C1CCN(S(=O)(=O)c2cc([N+](=O)[O-])ccc2Cl)CC1)c1ccccc1 (stereo not drawn),20.9,4.9,3.3,1.8,-4.4,2.7
Cc1ccc(C(=O)OCc2nc3ccccc3s2)o1,5.0,2.8,-0.8,15.9*,-2.0,4.7
NC(=O)CCN1CCN(CCOC2Cc3cc(Cl)ccc3Sc3ccccc32)CC1 (stereo not drawn),11.7,-5.5,-2.3,4.2,-10.6,-7.9
CCN(CC)C(CNC(=O)CSc1nnnn1-c1c(C)cccc1C)c1ccco1 (stereo not drawn),13.1,-8.0,36.9*,0.6,-6.0,-20.6
CC(C)c1cccc(OCCN2CCCC2)c1,-20.7,10.9,32.7*,0.4,-7.8,-15.8
Cc1cnn(-c2cc(Oc3ccccc3)ncn2)c1,-7.9,25.0*,9.5,-0.4,-1.5,-2.5
CCN(CC)c1ccc(/C=C(\C#N)C(N)=O)cc1,17.9,-12.3,-11.6,0.9,0.8,12.4
CC1=C(Sc2ccccn2)C(=O)NC(C)(C)C1,-5.8,26.8*,4.2,-0.3,-2.0,0.3
COc1ccc(N2CCN(CC(O)COC(c3ccccc3)c3ccccc3)CC2)cc1 (stereo not drawn),10.6,-1.0,25.2,2.0,-11.3,-29.6
O=C1CC(c2cccs2)CC(O)=C1C=NCCN1CCNCC1 (stereo not drawn),4.7,-14.4,32.2*,0.4,17.1*,-8.0
CC1([N+](=O)[O-])COC(c2cccc3ccccc23)OC1 (stereo not drawn),-14.8,26.1*,10.6,-0.2,-2.4,-8.7
N#Cc1ccc(CN(Nc2ccccc2)c2ccccc2)cc1,-12.1,29.2*,2.9,-0.6,-5.5,-9.0
Cc1ccc2c(c1)C1CN(C)CCC1N2C(=O)c1ccc(Cl)c(S(=O)(=O)N2CCOCC2)c1 (stereo not drawn),17.3,-11.8,79.0*,2.1,-4.5,-22.2
O=C(CSc1nc(C(F)(F)F)cc(=O)[nH]1)Nc1cccc2ccccc12,11.2,-4.8,-29.3,-0.1,3.1,24.4*
